Experimental data from PubChem BioAssay (NCATS).
Inconclusive results are not listed. Values without a mark were called inactive. Active and inactive are the calls of the source. Calls come from the whole dose curve.

Assay: Primary qHTS for inhibitors of SARS-S pseudo-typed particle cell entry (AID 1479145); note: nearly all actives have a fitted effect of over 45% in size
Settings: SARS-S pseudotyped particle cell entry, luciferase reporter; series mostly up to 57.1 µM; activity change, negative = inhibition: at the top concentration
% is set by controls: 0 for no effect and ±100 for the full control effect; potency is the fitted concentration of half-maximal effect.

| SMILES | activity change, negative = inhibition | outcome | Potency |
| --- | --- | --- | --- |
| C[C@H](N)C(=O)N[C@@H](C)C(=O)NC1[C@H]2CN(c3nc4c(cc3F)c(=O)c(C(=O)O)cn4-c3ccc(F)cc3F)C[C@@H]12 (stereo partly drawn) | -22.3% | – | – |
| CC(C)(C)C(=O)OCOC(=O)[C@@H]1N2C(=O)[C@@H](NC(=O)[C@H](N)c3ccccc3)[C@H]2SC1(C)C | – | inactive | – |
| C[C@]12CC[C@@H]3c4ccc(O)cc4CC[C@H]3[C@@H]1C[C@@H](O)[C@@H]2O | -21.2% | – | – |
| COc1ccccc1N1CCN(CCCNc2cc(=O)n(C)c(=O)n2C)CC1 | -29.6% | – | – |
| CO/N=C(/C(=O)N[C@@H]1C(=O)N2C(C(=O)O)=C(Cn3nnc(C)n3)CS[C@H]12)c1csc(N)n1 | 4.56% | – | – |
| CCCCC/C=C\C/C=C\CCCCCCCC(=O)NC(C)c1ccccc1 (stereo not drawn) | – | inactive | – |
| CC(C)C(=O)OCc1cccc(OC(=O)[C@@H]2N3C(=O)[C@@H](NC(=O)Cc4ccccc4)[C@H]3SC2(C)C)c1 | – | inactive | – |
| CC1=C(CC(=O)O)c2cc(F)ccc2/C1=C\c1ccc(S(C)=O)cc1 (stereo not drawn) | – | inactive | – |
| CC(C(=O)O)c1ccc(CC2CCCC2=O)cc1 (stereo not drawn) | – | inactive | – |
| FC(F)(F)C(Cl)Br (stereo not drawn) | -28.9% | – | – |
| NC(=O)CC[C@@H](N)C(=O)O | – | inactive | – |
| CC(C)(C)C(=O)C(Oc1ccc(Cl)cc1)n1ccnc1 (stereo not drawn) | -10.4% | – | – |
| CC(=O)Oc1ccc(C(=C2CCCCC2)c2ccc(OC(C)=O)cc2)cc1 | 4.46% | – | – |
| CCCCOc1ccc(CC(=O)NO)cc1 | – | inactive | – |
| Cc1c(F)cc2c(=O)c(C(=O)O)cn3c2c1CCC3C (stereo not drawn) | -22.1% | – | – |
| O=Cc1ccccc1C=O | -14.3% | – | – |
| Oc1cccc(-c2c3nc(c(-c4cccc(O)c4)c4ccc([nH]4)c(-c4cccc(O)c4)c4nc(c(-c5cccc(O)c5)c5ccc2[nH]5)CC4)C=C3)c1 | -26.4% | – | – |
| Cc1ccc2c(Cl)cc(Cl)c(O)c2n1 | – | inactive | – |
| C#C[C@]1(O)CC[C@H]2[C@@H]3CCc4cc(OC)ccc4[C@H]3CC[C@@]21C | -18.3% | – | – |

| SMILES | activity change, negative = inhibition | outcome | Potency |
| --- | --- | --- | --- |
| CN(C)C(=S)SC(=S)N(C)C | – | – | 1410 nM (active) |
| CCCCCC1Nc2cc(C(F)(F)F)c(S(N)(=O)=O)cc2S(=O)(=O)N1 (stereo not drawn) | -3.59% | – | – |
| Oc1ccc(CCNCCCCCCNCCc2ccccc2)cc1O | -14.6% | – | – |
| CC1(C)O[C@@H]2C[C@H]3[C@@H]4CCC5=CC(=O)CC[C@]5(C)[C@@]4(F)[C@@H](O)C[C@]3(C)[C@]2(C(=O)CCl)O1 | – | inactive | – |
| CC(=O)OC[C@H]1O[C@@](COC(C)=O)(O[C@H]2O[C@H](COC(C)=O)[C@@H](OC(C)=O)[C@H](OC(C)=O)[C@H]2OC(C)=O)[C@@H](OC(C)=O)[C@@H]1OC(C)=O | -26.4% | – | – |
| N[C@@H](CSSC[C@H](N)C(=O)O)C(=O)O | – | inactive [at 0.573 µM] | – |
| Cc1cc(O)c(C(C)C)cc1Cl | -2.37% | – | – |
| CCCc1ncc(C[n+]2ccccc2C)c(N)n1 | -3.12% | – | – |
| CCCCC(=O)O[C@]1(C(=O)CO)[C@@H](C)C[C@H]2[C@@H]3CCC4=CC(=O)C=C[C@]4(C)[C@@]3(F)[C@@H](O)C[C@@]21C | – | inactive | – |
| NC(CSCC(=O)O)C(=O)O (stereo not drawn) | -8.15% | – | – |
| C/C(=C(\CCOP(=O)(O)O)SC(=O)c1ccccc1)N(C=O)Cc1cnc(C)nc1N | – | inactive [at 5.34 µM] | – |
| CC1(C)OC[C@@H](COC(=O)CCc2ccc(OC[C@@H](O)CNCCNC(=O)N3CCOCC3)cc2)O1 | -6.89% | – | – |
| NS(=O)(=O)c1cc2c(cc1Cl)NC(CSCc1ccccc1)=NS2(=O)=O | – | inactive | – |
| O=c1ccc2ccccc2o1 | -0.0875% | – | – |
| CCN1CCCC(OC(=O)C(c2ccccc2)c2ccccc2)C1 (stereo not drawn) | -10.7% | – | – |
| COc1ccc2c(c1OC)C(=O)O[C@@H]2[C@H]1c2c(cc3c(c2OC)OCO3)CCN1C | 4.46% | – | – |
| C[C@H]1NCc2cc(-c3ccc4c(=O)c(C(=O)O)cn(C5CC5)c4c3OC(F)F)ccc21 | 1.3% [at 26.4 µM] | – | – |
| C[C@]12C=CC(=O)C=C1CC[C@H]1[C@@H]3C[C@@H](O)[C@](O)(C(=O)CO)[C@@]3(C)C[C@H](O)[C@@]12F | – | inactive | – |
| CSc1ccc(C(=O)c2[nH]c(=O)[nH]c2C)cc1 | – | inactive | – |
